The results in this text go back to PMC5700166.

One assay deals with GST-Hu-p50 (Homo sapiens, UniProt P19838 7-356). The assay can be described thus: protein-binding microarray (PBM); PBM: ~300 nM protein, 6 mM HEPES pH 7.8, 80 mM KCl, 0.5 mM EDTA, 0.5 mM EGTA, 6% glycerol, 35 ng/ul poly-dIdC, 1% milk, 1 h, room temperature; Ap Aiptasia and Nv Nematostella (sea anemones) / Co Capsaspora / Aq Amphimedon (sponge) / Dm Drosophila / Hu human; RHD is the Rel homology domain; high values mean tight binding. As to conditions: dsDNA, one strand shown.
Sequence of GST-Hu-p50 (P19838 7-356): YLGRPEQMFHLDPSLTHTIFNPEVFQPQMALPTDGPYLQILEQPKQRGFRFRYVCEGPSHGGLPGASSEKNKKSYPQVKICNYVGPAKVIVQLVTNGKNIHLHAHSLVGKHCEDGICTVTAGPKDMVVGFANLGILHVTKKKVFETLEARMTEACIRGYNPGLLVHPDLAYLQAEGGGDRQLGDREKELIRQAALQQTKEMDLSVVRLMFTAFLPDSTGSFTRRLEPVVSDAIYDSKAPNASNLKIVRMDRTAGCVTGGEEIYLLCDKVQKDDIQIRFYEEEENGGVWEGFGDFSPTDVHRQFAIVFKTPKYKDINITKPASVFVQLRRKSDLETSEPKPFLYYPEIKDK
Assay [1] addresses T1, GST-Nv-NF-kB (Ser allele) (Nematostella vectensis, UniProt A7UNT2 2-411).
T1 sequence: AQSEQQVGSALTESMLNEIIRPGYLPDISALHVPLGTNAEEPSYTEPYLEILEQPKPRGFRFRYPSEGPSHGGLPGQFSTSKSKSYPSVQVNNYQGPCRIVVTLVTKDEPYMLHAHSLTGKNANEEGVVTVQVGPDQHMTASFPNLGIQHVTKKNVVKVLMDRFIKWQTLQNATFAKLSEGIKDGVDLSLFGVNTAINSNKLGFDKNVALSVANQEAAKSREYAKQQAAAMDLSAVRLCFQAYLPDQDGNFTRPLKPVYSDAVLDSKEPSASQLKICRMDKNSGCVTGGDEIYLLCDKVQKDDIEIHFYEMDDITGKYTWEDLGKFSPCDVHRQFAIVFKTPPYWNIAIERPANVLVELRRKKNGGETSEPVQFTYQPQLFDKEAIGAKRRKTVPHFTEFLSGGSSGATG
The description is as above. As to conditions: dsDNA, one strand shown.

Take “CCGATTAACATCAGGGAAAATCATGATGTTAATCGGGTCTTGATTCGCTTGACGCTGCTG”: the binding signal with GST-Hu-p50 was 3.98 z-score. As to “CCGATTAACATCAGGGGAAGGTATGATGTTAATCGGGTCTTGATTCGCTTGACGCTGCTG”, the binding signal in assay [1] worked out at 5.76 z-score; in the assay with GST-Hu-p50, 3.52 z-score.

“CCGATTAACATCAAGGAAATTCCTGATGTTAATCGGGTCTTGATTCGCTTGACGCTGCTG” showed a binding signal with GST-Hu-p50 of 1.33 z-score. For the sequence “CCGATTAACATCACAAACGGGGCTGATGTTAATCGGGTCTTGATTCGCTTGACGCTGCTG”, the binding signal was found to be 1.73 z-score in assay [1] and 2.88 z-score in the assay with GST-Hu-p50. On the same counts, the results for “CCGATTAACATCAGGGAAAAGGATGATGTTAATCGGGTCTTGATTCGCTTGACGCTGCTG” are 4.08 z-score and 1.47 z-score. In turn, “CCGATTAACATCAGGAAAAAACCTGATGTTAATCGGGTCTTGATTCGCTTGACGCTGCTG” registered a binding signal in the assay with GST-Hu-p50 of 2.63 z-score. “CCGATTAACATCAGGGCTTTACCTGATGTTAATCGGGTCTTGATTCGCTTGACGCTGCTG”: the binding signal in assay [1] was 1.71 z-score; with GST-Hu-p50, 2.02 z-score. Turning to “CCGATTAACATCAAAACAGTCCCTGATGTTAATCGGGTCTTGATTCGCTTGACGCTGCTG”, the binding signal (in assay [1]; with GST-Hu-p50) was 4.68 z-score each time. In the assay with GST-Hu-p50, “CCGATTAACATCAGGAATTGCCCTGATGTTAATCGGGTCTTGATTCGCTTGACGCTGCTG” came in with a binding signal of 1.09 z-score. Turning to “CCGATTAACATCACAAAACTCCCTGATGTTAATCGGGTCTTGATTCGCTTGACGCTGCTG”, the binding signal is 6.52 z-score in assay [1] and 4.95 z-score with GST-Hu-p50. The like results for “CCGATTAACATCAGCGAATTCCCTGATGTTAATCGGGTCTTGATTCGCTTGACGCTGCTG” were, in that order, 4.46 z-score and 3.28 z-score.

In the assay with GST-Hu-p50, “CCGATTAACATCACAGGAATTTCTGATGTTAATCGGGTCTTGATTCGCTTGACGCTGCTG” gave a binding signal of 1.08 z-score. Same read-out and setting: under “CCGATTAACATCACGGCAATCCCTGATGTTAATCGGGTCTTGATTCGCTTGACGCTGCTG” stands 1.12 z-score. Consider “CCGATTAACATCAGGGGAGGAAATGATGTTAATCGGGTCTTGATTCGCTTGACGCTGCTG”, for which the binding signal in assay [1] stood at 4.9 z-score; in the assay with GST-Hu-p50 it was 3.1 z-score. Turning to “CCGATTAACATCACAATAACGGGTGATGTTAATCGGGTCTTGATTCGCTTGACGCTGCTG”, the binding signal with GST-Hu-p50 is 1.74 z-score. “CCGATTAACATCAGGAGTACCCCTGATGTTAATCGGGTCTTGATTCGCTTGACGCTGCTG”: the binding signal in assay [1] was found to be 2.31 z-score; with GST-Hu-p50, 2.81 z-score. Turning to “CCGATTAACATCACTACTTTCCCTGATGTTAATCGGGTCTTGATTCGCTTGACGCTGCTG”, the binding signal was determined as 5.24 z-score in assay [1] and 3.06 z-score in the assay with GST-Hu-p50.

For “CCGATTAACATCACCCAACCCCCTGATGTTAATCGGGTCTTGATTCGCTTGACGCTGCTG”, the binding signal was determined as 3.73 z-score in assay [1] and 4.28 z-score with GST-Hu-p50.

On to “CCGATTAACATCAGGAAAGTTCCTGATGTTAATCGGGTCTTGATTCGCTTGACGCTGCTG”, for which the binding signal in the assay with GST-Hu-p50 stood at 1.06 z-score. With “CCGATTAACATCACTGTTTTCCCTGATGTTAATCGGGTCTTGATTCGCTTGACGCTGCTG”, the figures for the binding signal (in assay [1]; with GST-Hu-p50) were 6.12 z-score and 3.14 z-score, respectively.

The sequence “CCGATTAACATCACGGAATTTTCTGATGTTAATCGGGTCTTGATTCGCTTGACGCTGCTG” returned a binding signal with GST-Hu-p50 of 1.13 z-score. On to “CCGATTAACATCACCCCTCCCCATGATGTTAATCGGGTCTTGATTCGCTTGACGCTGCTG”, for which the binding signal is 3.22 z-score in assay [1] and 3.16 z-score in the assay with GST-Hu-p50. With “CCGATTAACATCAAGCCCCCCCATGATGTTAATCGGGTCTTGATTCGCTTGACGCTGCTG”, the binding signal in the assay with GST-Hu-p50 came to 3.88 z-score. “CCGATTAACATCAATGCACCCCCTGATGTTAATCGGGTCTTGATTCGCTTGACGCTGCTG”: the values for the binding signal (in assay [1]; with GST-Hu-p50) were 4.37 z-score and 4.12 z-score, respectively.

Consider “CCGATTAACATCAGGGTATTTACTGATGTTAATCGGGTCTTGATTCGCTTGACGCTGCTG”, for which the binding signal came to 4.72 z-score in assay [1] and 5.1 z-score with GST-Hu-p50. “CCGATTAACATCAGAAATCCCAATGATGTTAATCGGGTCTTGATTCGCTTGACGCTGCTG”: the binding signal in the assay with GST-Hu-p50 came out at 2.35 z-score. As to “CCGATTAACATCAAAAACACCCCTGATGTTAATCGGGTCTTGATTCGCTTGACGCTGCTG”, the binding signal in assay [1] was 3.89 z-score; with GST-Hu-p50, 4.99 z-score. On the same counts, the results for “CCGATTAACATCAGGAATTTACCTGATGTTAATCGGGTCTTGATTCGCTTGACGCTGCTG” are 4.26 z-score and 3.27 z-score. Regarding “CCGATTAACATCACGGGGTTGCCTGATGTTAATCGGGTCTTGATTCGCTTGACGCTGCTG”, the binding signal with GST-Hu-p50 came to 1.21 z-score. “CCGATTAACATCACCTTCTTTACTGATGTTAATCGGGTCTTGATTCGCTTGACGCTGCTG” registered a binding signal with GST-Hu-p50 of 1.59 z-score. Turning to “CCGATTAACATCACAAAATTTCCTGATGTTAATCGGGTCTTGATTCGCTTGACGCTGCTG”, the figures for the binding signal (in assay [1]; in the assay with GST-Hu-p50) were 1.16 z-score and 1.41 z-score, respectively. In the case of “CCGATTAACATCAGGGGTTTACCTGATGTTAATCGGGTCTTGATTCGCTTGACGCTGCTG”, the binding signal was found to be 4.43 z-score in assay [1] and 4.94 z-score with GST-Hu-p50. In turn, “CCGATTAACATCAAAATTCCCTCTGATGTTAATCGGGTCTTGATTCGCTTGACGCTGCTG” came in with a binding signal with GST-Hu-p50 of 5.19 z-score.

With “CCGATTAACATCAAAAATTCCATTGATGTTAATCGGGTCTTGATTCGCTTGACGCTGCTG”, the binding signal in the assay with GST-Hu-p50 was found to be 1.07 z-score.

As to “CCGATTAACATCAGGGAAATAACTGATGTTAATCGGGTCTTGATTCGCTTGACGCTGCTG”, the binding signal was determined as 4.37 z-score in assay [1] and 3.76 z-score with GST-Hu-p50.

“CCGATTAACATCAATGGGATTCCTGATGTTAATCGGGTCTTGATTCGCTTGACGCTGCTG” displayed a binding signal with GST-Hu-p50 of 1.23 z-score. Regarding “CCGATTAACATCAGAAGTTCCCATGATGTTAATCGGGTCTTGATTCGCTTGACGCTGCTG”, the binding signal was 1.1 z-score in assay [1] and 1.09 z-score with GST-Hu-p50. For “CCGATTAACATCAGGGATACCCCTGATGTTAATCGGGTCTTGATTCGCTTGACGCTGCTG”, the values for the binding signal (in assay [1]; in the assay with GST-Hu-p50) were 2.97 z-score and 4.12 z-score, respectively. For “CCGATTAACATCAGAAAATTTCCTGATGTTAATCGGGTCTTGATTCGCTTGACGCTGCTG”, the binding signal with GST-Hu-p50 came out at 1.69 z-score. For “CCGATTAACATCAGGGGGGGTGATGATGTTAATCGGGTCTTGATTCGCTTGACGCTGCTG”, the results for the binding signal (in assay [1]; with GST-Hu-p50) were 3.98 z-score and 4.13 z-score, respectively.

For “CCGATTAACATCAGGGGAGTATATGATGTTAATCGGGTCTTGATTCGCTTGACGCTGCTG”, the binding signal in assay [1] turned out to be 4.21 z-score; in the assay with GST-Hu-p50, 3.33 z-score.

As to “CCGATTAACATCAGGGAGGGTAATGATGTTAATCGGGTCTTGATTCGCTTGACGCTGCTG”, the values for the binding signal (in assay [1]; in the assay with GST-Hu-p50) were 2.16 z-score and 1.6 z-score, respectively.
